The list is not random: actives were taken first. Their share in the collection is about 3.9%.
Anthrax LF prot: Bacillus anthracis LF protease inhibitors, primary screen, biochemical, multiplex microsphere, MLPCN library. multiplex microsphere protease cleavage assay. inhibition, % at 10 µM. actives 0.12% (n = 360,000). AID 588501, 2011; note: plate controls were buffer without enzyme for full effect and enzyme alone for no effect
Target sequence (P15917 whole entry, looked up): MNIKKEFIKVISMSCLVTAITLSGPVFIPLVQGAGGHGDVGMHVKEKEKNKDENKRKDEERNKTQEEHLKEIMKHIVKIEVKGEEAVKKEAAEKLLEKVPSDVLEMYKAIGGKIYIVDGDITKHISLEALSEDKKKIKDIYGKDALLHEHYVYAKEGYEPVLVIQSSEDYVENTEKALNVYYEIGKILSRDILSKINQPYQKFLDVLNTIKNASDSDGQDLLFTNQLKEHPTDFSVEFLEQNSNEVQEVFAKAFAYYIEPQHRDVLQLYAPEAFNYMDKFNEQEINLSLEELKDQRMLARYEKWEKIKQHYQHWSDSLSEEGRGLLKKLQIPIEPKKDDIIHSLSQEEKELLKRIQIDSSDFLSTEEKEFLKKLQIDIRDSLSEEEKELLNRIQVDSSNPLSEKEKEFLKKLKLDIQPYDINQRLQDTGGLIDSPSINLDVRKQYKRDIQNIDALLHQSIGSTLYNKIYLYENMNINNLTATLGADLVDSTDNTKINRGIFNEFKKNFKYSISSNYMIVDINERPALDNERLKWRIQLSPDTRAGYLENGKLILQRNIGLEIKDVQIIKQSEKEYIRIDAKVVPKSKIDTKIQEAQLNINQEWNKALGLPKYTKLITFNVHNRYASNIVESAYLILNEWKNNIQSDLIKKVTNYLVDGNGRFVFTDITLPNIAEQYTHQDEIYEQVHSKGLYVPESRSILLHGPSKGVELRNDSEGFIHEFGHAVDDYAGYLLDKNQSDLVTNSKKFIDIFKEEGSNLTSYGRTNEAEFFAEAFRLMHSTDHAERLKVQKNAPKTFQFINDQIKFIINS
Autofluor counter: flagged as autofluorescent in microsphere protease counterscreen | actives 3.1% (n = 360,000) | AID 624483 | fluorescence intensity (no concentration beside the values) | compound autofluorescence counterscreen, microsphere flow cytometry; hits give high values; in the data active = fluorescence intensity above about 16000; inconclusive = no clear call, values can overlap the other calls
BoNT A protease: BoNT/A light chain protease inhibitors, primary screen, biochemical, flow cytometry, MLPCN library | actives 0.17% (n = 360,000) | inhibition, % at 10 µM | AID 588499, 2011 | Botulinum neurotoxin type A light chain protease (Clostridium botulinum A str. ATCC 3502) | multiplex microsphere protease substrate cleavage; note: plate controls were buffer without enzyme for full effect and enzyme alone for no effect
SARS 3CLpro inh: SARS-CoV 3CLpro protease inhibitors, primary screen, biochemical, quenched FRET; Replicase polyprotein 1ab (Severe acute respiratory syndrome coronavirus), P0C6X7; recombinant SARS-CoV 3CLpro, quenched FRET peptide cleavage; inhibition, % at 6 µM; actives 0.14% (n = 290,000); AID 1706, 2009; in the data active = inhibition above about 12%
BoNT F protease: BoNT/F light chain protease inhibitors, primary screen, biochemical, flow cytometry, MLPCN library. Multiplex microsphere protease cleavage assay. inhibition, % at 10 µM. actives 0.22% (n = 360,000); in the data active = inhibition above about 35%, passing the limit was not always enough; inconclusive = no clear call, values can overlap the other calls; note: plate controls were buffer without enzyme for full effect and enzyme alone for no effect
CCHF vOTU inh: CCHFV vOTU protease inhibitors, primary screen, biochemical, Pep-AMC substrate, fluorescence; inhibition, % at 11.5 µM; actives 0.55% (n = 370,000); AID 651958, 2012; Crimean-Congo hemorrhagic fever virus L polyprotein viral ovarian tumor (vOTU) protease …; in the data active = inhibition above about 30%; note: 0% = vehicle wells with enzyme and 100% = no enzyme wells
* hit, by the source's call. Cut-off read from the data, not from the text of the source, unless noted: active = inhibition above about 30%; inconclusive = no clear call, values can overlap the other calls; inactive = below that.

For COC(=O)CCC1NC(=O)C(Cc2c[nH]c3ccccc23)NC(=O)C2CC(=O)OC(C)C(NC(=O)C(C)NC(=O)C3CCCN3C(=O)C3CCCN3C(=O)C(C)NC(C)=O)C(=O)NC(CC(C)C)C(=O)NC(CCCCNC(=O)CCC(C(=O)NC(Cc3ccc(O)cc3)C(=O)O)NC1=O)C(=O)NC(Cc1c[nH]c3ccccc13)C(=O)N1CCCC1C(=O)NC(CO)C(=O)N2 (centres undefined) the results were CCHF vOTU inh 9.
COc1ccc(C(=O)NNC(=O)CSc2nnc(COc3ccccc3)n2C)cc1 was read as Anthrax LF prot -7, Autofluor counter 16210*, BoNT A protease 0, SARS 3CLpro inh -1, BoNT F protease -2 and CCHF vOTU inh 4.
Screening COC(=O)[C@]12C[C@H](CC(=O)NCCCN3CCCC3=O)C(=O)N(Cc3ccccc3)C1=C[C@H](C(C)C)O[C@@H]2C1CC1 returned CCHF vOTU inh -3.
COCCCOc1cc(NCc2ccccc2)c2ncn(C(C)C)c2c1 was read as Anthrax LF prot -9, Autofluor counter 3176, BoNT A protease 0, BoNT F protease -6 and CCHF vOTU inh 7.
`Cc1ccc(C(=O)Nc2ccccc2OC(F)F)cc1` gave Anthrax LF prot -7, Autofluor counter 23774*, BoNT A protease inconclusive, SARS 3CLpro inh 3, BoNT F protease -2 and CCHF vOTU inh -15.
For COc1cccc(-c2nc(CS(=O)(=O)CC(=O)NCCCOC(C)C)c(C)o2)c1 the results were Anthrax LF prot -4, Autofluor counter 21662*, BoNT A protease inconclusive, SARS 3CLpro inh 1, BoNT F protease 1 and CCHF vOTU inh 6.
Cc1ccc(NC(=O)Nc2ccc(F)c(Cl)c2)cc1 was read as Anthrax LF prot -13, Autofluor counter 5882, BoNT A protease 0, SARS 3CLpro inh 2, BoNT F protease -4 and CCHF vOTU inh 9.
For COc1ccc2[nH]cc(C(C)c3ccccc3O)c2c1 (centres undefined) the results were CCHF vOTU inh -3.
Screening CCCCCn1c(CN2CCN(c3cccc(Cl)c3)CC2)nc2c1c(=O)n(C)c(=O)n2C returned Anthrax LF prot 0, Autofluor counter 8145, BoNT A protease 0, SARS 3CLpro inh 4, BoNT F protease 2 and CCHF vOTU inh -4.
For COc1ccc(C2CC3CN(C4CCCCC4)C(=O)C3N2C)cc1 (centres undefined) the results were CCHF vOTU inh -8.
For N/C(=N\OC(=O)CCCc1ccccc1)c1cccc([N+](=O)[O-])c1 the results were Anthrax LF prot 1, Autofluor counter 2152, BoNT A protease 1, SARS 3CLpro inh 1, BoNT F protease 3 and CCHF vOTU inh 4.
Screening O=C(NCCCN1CCCC1=O)c1cccc(S(=O)(=O)Nc2ccccc2Cl)c1 returned Anthrax LF prot -4, Autofluor counter 6044, BoNT A protease -1, BoNT F protease -3 and CCHF vOTU inh -4.
Screening Cn1cnc2nc3n(c2c1=O)CCC3 returned Anthrax LF prot -2, Autofluor counter 16811*, BoNT A protease 0, SARS 3CLpro inh -3, BoNT F protease 2 and CCHF vOTU inh 2.
For Cc1ccc(NC(=O)Cn2nnc(-c3ccncc3)n2)cc1C the results were CCHF vOTU inh -3.
For CC1CCN(C(=O)C2CC(c3ccc(F)cc3)=NO2)CC1 (centres undefined) the results were Anthrax LF prot -2, Autofluor counter 11242, BoNT A protease 0, SARS 3CLpro inh 6 and BoNT F protease 5.
Cc1ccc(C(=O)Nc2nc3ccccc3s2)s1 was read as Anthrax LF prot -1, Autofluor counter 22825*, BoNT A protease -1, SARS 3CLpro inh 1, BoNT F protease -1 and CCHF vOTU inh -11.
CC1=CC(=C2C(=O)NC(=O)NC2=O)C=C(C(F)(F)F)N1C(C)C was read as Anthrax LF prot -13, Autofluor counter 21183*, BoNT A protease 3, SARS 3CLpro inh 0, BoNT F protease 3 and CCHF vOTU inh 7.
Screening COc1cccc(-c2nnc3n2N=C(C(C)(C)C)CS3)c1 returned Anthrax LF prot 2, Autofluor counter 23357*, BoNT A protease 0, SARS 3CLpro inh 1, BoNT F protease -2 and CCHF vOTU inh 13.
`CC(=O)N1C(=O)NC(c2ccccc2)=C([N+](=O)[O-])C1c1ccccc1` (centres undefined) gave Anthrax LF prot 33*, Autofluor counter 3574, BoNT A protease 0, SARS 3CLpro inh 2, BoNT F protease -17 and CCHF vOTU inh 3.
Cc1ccccc1NC(=O)c1ccc(F)c(S(=O)(=O)N2CCN(c3ccccn3)CC2)c1 was read as Anthrax LF prot -3, Autofluor counter 23271*, BoNT A protease -4, SARS 3CLpro inh -2 and BoNT F protease -4.
`Cn1c(SCC(=O)NCc2ccc3c(c2)OCO3)nnc1-c1c[nH]c2ccccc12` gave Anthrax LF prot -2, Autofluor counter 16863*, BoNT A protease inconclusive, SARS 3CLpro inh -1 and BoNT F protease -5.
Screening CC(=O)Oc1ccc2c(=O)c(N3C(=O)c4ccccc4C3=O)c(C)oc2c1 returned Anthrax LF prot 3, Autofluor counter 2475, BoNT A protease 0, SARS 3CLpro inh 3, BoNT F protease -3 and CCHF vOTU inh 4.
COc1ccc(C(=O)C[n+]2cc(Br)cc3ccccc32)cc1[N+](=O)[O-] was read as Anthrax LF prot 22, Autofluor counter 6163, BoNT A protease 116*, SARS 3CLpro inh -4, BoNT F protease 52* and CCHF vOTU inh 4.
For COc1ccccc1Nc1nc2c(C)cccc2cc1C#N the results were Anthrax LF prot -1, Autofluor counter 16724*, BoNT A protease 0, SARS 3CLpro inh 4, BoNT F protease 1 and CCHF vOTU inh -4.
`CCC1C(=O)N=C(SCC(=O)Nc2cccc3ccccc23)NC1=O` (centres undefined) gave Anthrax LF prot 9, Autofluor counter 10345, BoNT A protease -1, SARS 3CLpro inh -2, BoNT F protease -3 and CCHF vOTU inh 4.
Screening COc1ccc(OCCSc2nnc(CCNC(=O)c3ccc(Cl)c(Cl)c3)n2C)cc1 returned Anthrax LF prot -11, Autofluor counter 20984*, BoNT A protease 3, SARS 3CLpro inh -9, BoNT F protease 1 and CCHF vOTU inh 2.
For COc1ccc(NC(=O)CN2CCC(C(N)=O)CC2)cc1 the results were Anthrax LF prot -6, Autofluor counter 4665, BoNT A protease 1, SARS 3CLpro inh -3, BoNT F protease 30 and CCHF vOTU inh 7.
CC(c1c[nH]c2ccccc12)c1c[nH]c2ccc(Br)cc12 (centres undefined) was read as CCHF vOTU inh 5.
COc1c(C)cc(Br)cc1C(=O)O was read as Anthrax LF prot -5, Autofluor counter 22363*, BoNT A protease 0, SARS 3CLpro inh 0, BoNT F protease -2 and CCHF vOTU inh 8.
Screening COC(=O)[C@]12C[C@H](CC(=O)NCc3ccc(C)o3)C(=O)N(CCc3ccc(OC)c(OC)c3)C1=C[C@H](COCc1ccccc1)O[C@@H]2C returned CCHF vOTU inh -1.

Source: PubChem (several laboratories)
